Screens from PubChem.
USP1-UAF1 inh = blocks the human USP1/UAF1 deubiquitinase complex; O94782; recombinant USP1/UAF1, Ub-Rhodamine cleavage fluorescence; Potency, µM (series often up to 57.1 µM), for the others: at the top dose activity change, negative = inhibition, hits mostly inhibitors; 390,000 compounds, 0.23% hits; AID 743255; note: % is set by controls: 0 for no effect and ±100 for the full control effect; nearly all actives have a fitted effect of over 60% in size
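Step one: compound is pinned into 1nM USP1/UAF1 in HEPES pH 7.8 buffer with TCEP. Step two: 15 min room-temperature incubation. Step three: Ub-Rho (150nM final) starts cleavage, tracked by fluorescence over six one-minute reads.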
EPAC1 antag = EPAC1 (human) antagonism | O95398 | EPAC1 GEF assay, Rap1b-BODIPY-GDP exchange fluorescence | Potency, µM (doses to about 115 µM), without a hit: top-dose activity change, negative = inhibition, actives largely listed as inhibitors | 360,000 compounds, 0.14% hits | AID 720709;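 note: plate controls were vehicle for no effect and positive control for full effect; nearly all actives have a fitted effect of over 50% in size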
Target sequence (O95398 whole entry, looked up): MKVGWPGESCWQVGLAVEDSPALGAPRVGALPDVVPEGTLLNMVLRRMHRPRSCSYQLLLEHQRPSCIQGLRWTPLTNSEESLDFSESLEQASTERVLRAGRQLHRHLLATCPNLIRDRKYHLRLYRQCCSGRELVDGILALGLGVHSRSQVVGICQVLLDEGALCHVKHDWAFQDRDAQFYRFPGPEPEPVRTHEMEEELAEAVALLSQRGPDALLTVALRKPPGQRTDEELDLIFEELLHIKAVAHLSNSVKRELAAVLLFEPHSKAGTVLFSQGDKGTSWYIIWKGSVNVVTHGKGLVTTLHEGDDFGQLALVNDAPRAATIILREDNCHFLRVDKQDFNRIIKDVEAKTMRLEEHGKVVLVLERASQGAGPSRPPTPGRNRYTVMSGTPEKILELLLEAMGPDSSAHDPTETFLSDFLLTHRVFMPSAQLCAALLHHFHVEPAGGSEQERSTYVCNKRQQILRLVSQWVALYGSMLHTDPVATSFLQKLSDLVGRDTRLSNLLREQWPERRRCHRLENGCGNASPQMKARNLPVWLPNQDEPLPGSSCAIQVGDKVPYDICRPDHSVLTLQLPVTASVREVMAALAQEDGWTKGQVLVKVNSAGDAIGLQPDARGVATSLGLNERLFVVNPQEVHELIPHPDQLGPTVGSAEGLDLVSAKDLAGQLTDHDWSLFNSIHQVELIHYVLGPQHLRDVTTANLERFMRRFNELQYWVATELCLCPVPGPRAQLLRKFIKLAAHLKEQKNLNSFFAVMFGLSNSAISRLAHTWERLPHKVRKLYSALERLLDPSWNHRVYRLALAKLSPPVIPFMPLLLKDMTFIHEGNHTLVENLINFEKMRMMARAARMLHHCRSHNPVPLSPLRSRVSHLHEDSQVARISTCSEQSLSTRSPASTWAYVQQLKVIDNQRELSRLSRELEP
EPAC2 antagonist = blocks human EPAC2 exchange factor | EPAC2 GEF exchange of Rap1B-BODIPY-GDP, fluorescence | Q8WZA2 | 360,000 compounds, 0.18% hits | Potency, µM (top dose mostly 114 µM), inactives show at the top dose activity, negative = inhibition, usual class: inhibitors; note: % is set by controls: 0 for no effect and ±100 for the full control effect; nearly all actives have a fitted effect of over 45% in size
EPAC1 agonist = activates human EPAC1 exchange factor; O95398; EPAC1 agonist qHTS, biochemical assay; response scale: 100% = response to 6.5 mM cAMP; Potency, µM (top dose mostly 154 µM), without a hit: at the highest dose activation, usual class: activators; 360,000 compounds, 0.073% hits; AID 720707; note: nearly all actives have a fitted effect of over 60% in size
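Read-out is the fluorescence drop as BODIPY-GDP leaves Rap1B (480 nm excitation, 540 nm emission), recorded every 5 minutes over 30 minutes. Reactions held 100 nM EPAC1, 250 nM Rap1B–BODIPY-GDP and 50 uM GDP, with 6.5 mM cAMP setting full activation.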
EPAC2 agonist = EPAC2 (human) agonism; Q8WZA2; EPAC2 activation, biochemical qHTS; response scale: 100% = 6.5 mM cAMP response; Potency, µM (highest dose often 154 µM), without a hit: at the highest dose activation, hits mostly activators; 360,000 compounds, 0.079% hits; note: nearly all actives have a fitted effect of over 50% in size
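In this primary screen, activation is scored as increased exchange of BODIPY-GDP from Rap1B by 100 nM EPAC2, with 50 uM GDP as competitor. Signal is normalized to the 6.5 mM cAMP agonist control.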
* marks the source's active call; other numbers are inactive results; ? = inconclusive; . = no result shown. The list is not random: actives were taken first. Their share in the collection is about 0.44%. Calls come from the whole dose curve; as a rule, active = well fitted curve in the direction sought with a large enough effect; inconclusive = small, poorly fitted or top-dose-only effect, or another doubt; inactive = no such curve, though single readings can be large; an effect the other way counts as inactive or inconclusive. Potency is the fitted concentration of half-maximal effect.

SMILES	USP1-UAF1 inh	EPAC1 antag	EPAC2 antagonist	EPAC1 agonist	EPAC2 agonist
COC1C(OC(=O)c2ccc(C)[nH]2)C(O)C(Oc2ccc3c(O)c(NC(=O)c4ccc(O)c(CC=C(C)C)c4)c(=O)oc3c2Cl)OC1(C)C (stereo not given)	-7%	40µM*	-15%	-11%	-2%
Cc1cc(C)cc(-n2c(O)c(C=Nc3ccc(N4CCOCC4)cc3)c(=O)[nH]c2=S)c1	-21%	-24%	21%	11%	-4%
CN(C)c1ccc(N=Cc2c(O)n(CCC3=CCCCC3)c(=O)[nH]c2=O)cc1	0%	17%	16%	?	19%
O=C1C(=O)C(Cl)=C(Cl)C(Cl)=C1Cl	.	?	-6%	11%	7%
O=C1NC(=O)N(c2ccccc2)C(=O)/C1=C\c1ccc([N+](=O)[O-])s1	18µM*	?	13%	-4%	5%
Cc1c(NS(=O)(=O)c2ccccc2)ccc([N+](=O)[O-])c1Cl	-7%	-29%	40µM*	-6%	-1%
Nc1ccc2ccc3cccc[n+]3c2c1	28µM*	342%	360%	100µM*	112µM*
O=[N+]([O-])c1ccc(N2CCCCCC2)c2nonc12	28µM*	67%	42%	100µM*	100µM*
C=CCn1c(-c2ccc([N+](=O)[O-])cc2)n[nH]c1=S	4%	?	-11%	3%	1%
CCOC(=O)c1c(N)n(CCN2CCCCC2)c2nc3ccccc3nc12	-7%	-9%	8%	-2%	1%
Cn1cccc1/C=C1/C(=O)NC(=S)N(Cc2ccc(F)cc2)C1=O	-29%	16µM*	0%	-12%	3%
CN1/C(=C\C=C2C(=O)NC(=S)NC2=O)C(C)(C)c2ccccc21	?	131%	200%	?	50µM*
COc1ccc(N=Cc2c(O)n(Cc3ccccc3)c(=S)[nH]c2=O)c(OC)c1	12%	-9%	1%	11%	100µM*
CCOc1ccc(N2C(=O)/C(=C\c3cccs3)C(=O)NC2=S)cc1	-20%	22%	9%	-3%	6%
CN(c1ccc(O)cc1)c1ccc([N+](=O)[O-])c2nonc12	-16%	-17%	-23%	3%	0%
COc1ccc(-c2noc(=O)n2Cc2cc(C)ccc2C)cc1	-14%	-7%	?	-7%	-1%
COc1ccccc1N=Nc1ccc(N)c(C)c1	-4%	?	-4%	5%	7%
CCCCn1c(NS(=O)(=O)c2ccccc2)c(C(=O)OCC)c2nc3ccccc3nc21	22µM*	-17%	-6%	3%	11%
Cc1cc2c(C(F)(F)F)cc(=O)oc2c2c1NCCC2	?	0%	23%	19%	?
COc1ccc(OC)c(N=Cc2c(O)n(Cc3ccccc3)c(=S)[nH]c2=O)c1	28µM*	6%	4%	8%	?
COc1cccc(C(C)(O)c2nc(-c3cccc(F)c3)cs2)c1 (stereo not given)	.	-25%	?	-7%	6%
O=c1[nH]c(=S)n(-c2ccc(F)cc2)c(O)c1/C=N/N1CCOCC1	-20%	9%	7%	8%	-4%
Cn1cc(C=C2C(=O)NC(=O)NC2=O)c2ccccc21	28µM*	-29%	43%	13%	?
COc1ccc(OC)c(N2C(=O)NC(=O)/C(=C\c3ccc([N+](=O)[O-])s3)C2=O)c1	?	?	6%	-6%	-15%
O=C1C(=Cc2cn(-c3ccccc3)nc2-c2ccc(OCc3ccc(Cl)cc3)cc2)SC(=S)N1CCS(=O)(=O)O	.	?	44%	7%	25%
SMILES	USP1-UAF1 inh	EPAC1 antag	EPAC2 antagonist	EPAC1 agonist	EPAC2 agonist
COC(=O)c1c(NC(=O)C2CC=CCC2C(=O)O)sc2c1CCCCC2 (stereo not given)	-3%	?	4%	-3%	-4%
O=c1[nH]c(=S)n(-c2ccc(Br)cc2)c(O)c1C=Nc1ccc(N2CCOCC2)cc1	32µM*	0%	25%	-17%	-4%
CCOc1ccc(N2C(=O)/C(=C/c3ccco3)C(=O)NC2=S)cc1	22µM*	11µM*	?	-3%	3%
Cn1cccc1/C=C1/C(=O)NC(=O)N(Cc2ccc(F)cc2)C1=O	-13%	?	3%	2%	8%
O=c1cc(-c2ccc(O)c(O)c2)oc2cc(O)cc(O)c12	?	45µM*	2%	-22%	6%
CC1(C)OC(c2ccccc2)=C/C(=C/C=C2C(=O)NC(=S)NC2=O)O1	-42%	77%	?	-119%	-42%
O=c1[nH]c(=S)n(-c2ccccc2F)c(O)c1C=Nc1ccc(N2CCOCC2)cc1	25µM*	88%	93%	56µM*	?
C[n+]1c(-c2ccccc2)c2cc(N)ccc2c2ccc(N)cc21	?	-7%	-21%	-12%	3%
O=C(C[C@@H]1C[C@@H]2c3cc(NS(=O)(=O)c4ccc(F)cc4)ccc3O[C@@H]2[C@H](CO)O1)N1CCc2ccccc2C1	?	-8%	-25%	9%	9%
Nc1ccc2nonc2c1[N+](=O)[O-]	32µM*	1%	-1%	?	?
CCN(CC)c1ccc(N=Cc2c(O)n(CCC3=CCCCC3)c(=O)[nH]c2=O)cc1	193%	7%	56µM*	5%	?
CCN(CC)C(=O)c1ccc2c(c1)C1C=CCC1C(C(=O)O)N2 (stereo not given)	25µM*	-14%	38%	21%	6%
O=c1cc(C(F)(F)F)c2cc3c4c(c2o1)CCCN4CCC3	375%	99%	21%	?	45µM*
N=C1/C(=C\c2ccc(OC(=O)c3ccccc3Cl)cc2)C(=O)N=C2SC(N3CCOCC3)=NN12	?	?	-10%	-5%	4%
C=CC[C@@H](CC(=O)N(CCO)Cc1ccccc1)C(=O)NC[C@H](OC(=O)[C@@H](CC=C)CC(=O)OC(C)(C)C)c1ccccc1	-19%	-29%	?	-18%	-5%
CN1C(=O)NC(=O)/C(=C/c2ccc([N+](=O)[O-])s2)C1=O	25µM*	?	1%	7%	0%
COc1ccc(C(SCC(NC(=O)OCc2ccccc2)C(=O)O)c2ccc(OC)cc2)cc1 (stereo not given)	-2%	-4%	14µM*	-4%	3%
COc1ccccc1Cc1c(-c2ccc(C)cc2)nc2cc(C)c(Br)c(C)n12	.	-20%	7%	?	15%
CN1C[C@@H]2[C@@H]3C(=O)N(Cc4ccccc4)C(=O)[C@@H]3[C@](Cc3ccccc3)(C1=O)N2C(=O)c1ccc(F)cc1	?	-4%	-12%	1%	6%
CCCCn1c(O)c(C(=O)/C=C/c2c[nH]c3ccccc23)c(=O)[nH]c1=O	25µM*	12%	5%	14%	9%
CCCCn1c(NC(=O)c2ccc(Br)o2)c(C(=O)OCC)c2nc3ccccc3nc21	25µM*	?	?	-5%	13%
